From the supplement of paper PMC10849652
The full data set covers some 7,900 targets. This sample favours those with a hit. About 0.6% of all pairs of compound and target were hits.

Legend:
Experiment in all cases: log2 fold change, soluble protein after heating vs DMSO (PISA); higher = thermal stabilisation; K562 cells, 10 uM, 30 min; active = over 0.2 and 3.5 SD of the protein, either way, in both replicates (recomputed)
saracatinib = compound: CN1CCN(CCOc2cc(OC3CCOCC3)c3c(Nc4c(Cl)ccc5c4OCO5)ncnc3c2)CC1 [saracatinib]
How it was run: (§1)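 K562 cells at 2×10^6 cells/mL were given 10 μM compound for 30 min. Aliquots then went through 3 min of heating across 48°C-58°C, were pooled, and were extracted in PBS with 0.5% NP-40 at 4°C, and the supernatant after 21,000xg for 90 min was quantified by TMTpro 16plex LC-MS/MS with channel sums equalised. Thermal stability relative to control samples, from duplicates, is given as log2 fold change.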

sotrastaurin = compound: CN1CCN(c2nc(C3=C(c4c[nH]c5ccccc45)C(=O)NC3=O)c3ccccc3n2)CC1 [sotrastaurin]
How it was run: as §1

alvocidib = compound: CN1CC[C@H](c2c(O)cc(O)c3c(=O)cc(-c4ccccc4Cl)oc23)[C@H](O)C1 [alvocidib]
How it was run: as §1

Tubastatin A = compound: CN1CCc2c(c3ccccc3n2Cc2ccc(C(=O)NO)cc2)C1 [Tubastatin A]
How it was run: as §1

[1] = compound: CNC(=O)C1=CC=CC=C1NC2=NC(=NC=C2Cl)NC3=C(C=C(C=C3)N4CCOCC4)OC
How it was run: as §1

defactinib = compound: CNC(=O)c1ccc(Nc2ncc(C(F)(F)F)c(NCc3nccnc3N(C)S(C)(=O)=O)n2)cc1 [defactinib]
How it was run: as §1

rucaparib = compound: CNCc1ccc(-c2[nH]c3cc(F)cc4c3c2CCNC4=O)cc1 [rucaparib]
How it was run: as §1

[2] = compound: CNc1nc(-c2ccc3c(N)n[nH]c3c2)cc(N2C[C@@H](C(=O)NC3CCCCC3)CC[C@H]2C)n1
How it was run: as §1

encorafenib = compound: COC(=O)N[C@@H](C)CNc1nccc(-c2cn(C(C)C)nc2-c2cc(Cl)cc(NS(C)(=O)=O)c2F)n1 [encorafenib]
How it was run: as §1

[3] = compound: COC(=O)[C@H](CCSC)NC(=O)C1=C(C=C(C=C1)NC[C@H](CS)N)C2=CC=CC=C2
How it was run: as §1

[4] = compound: COC1=CC=C(C=C1)CN2C=CC3=C2C=C(C=C3)C(=O)NO
How it was run: as §1

filanesib = compound: CON(C)C(=O)N1N=C(c2cc(F)ccc2F)S[C@@]1(CCCN)c1ccccc1 [filanesib]
How it was run: as §1

zotarolimus = compound: CO[C@H]1C[C@@H]2CC[C@@H](C)[C@@](O)(O2)C(=O)C(=O)N2CCCC[C@H]2C(=O)O[C@H]([C@H](C)C[C@@H]2CC[C@H](n3cnnn3)[C@H](OC)C2)CC(=O)[C@H](C)/C=C(\C)[C@@H](O)[C@@H](OC)C(=O)[C@H](C)C[C@H](C)/C=C/C=C/C=C/1C [zotarolimus]
How it was run: as §1

idasanutlin = compound: COc1cc(C(=O)O)ccc1NC(=O)[C@@H]1N[C@@H](CC(C)(C)C)[C@](C#N)(c2ccc(Cl)cc2F)[C@H]1c1cccc(Cl)c1F [idasanutlin]
How it was run: as §1

alisertib = compound: COc1cc(Nc2ncc3c(n2)-c2ccc(Cl)cc2C(c2c(F)cccc2OC)=NC3)ccc1C(=O)O [alisertib]
How it was run: as §1

[5] = compound: COc1cc2nc(-c3cc(F)ccc3O)nc(N[C@@H]3CNC[C@H]3C(C)(C)O)c2cc1OC
How it was run: as §1

gefitinib = compound: COc1cc2ncnc(Nc3ccc(F)c(Cl)c3)c2cc1OCCCN1CCOCC1 [gefitinib]
How it was run: as §1

[6] = compound: COc1cccc2cc(-c3nc([C@H]4CC[C@H](C(=O)O)CC4)n4ncnc(N)c34)[nH]c12
How it was run: as §1

lapatinib = compound: CS(=O)(=O)CCNCc1ccc(-c2ccc3ncnc(Nc4ccc(OCc5cccc(F)c5)c(Cl)c4)c3c2)o1 [lapatinib]
How it was run: as §1

pictilisib = compound: CS(=O)(=O)N1CCN(Cc2cc3nc(-c4cccc5[nH]ncc45)nc(N4CCOCC4)c3s2)CC1 [pictilisib]
How it was run: as §1

Measured: log2 fold change

POLR2A (UniProt P24928)
inactive: saracatinib -0.012 | sotrastaurin 0.034 | Tubastatin A -0.012 | [1] -0.035 | defactinib 0.241 | rucaparib 0.126 | [2] 0.025 | encorafenib 0.027 | [3] -0.07 | [4] -0.005 | filanesib -0.021 | zotarolimus -0.026 | idasanutlin -0.054 | alisertib 0.001 | gefitinib 0.015 | [6] 0.042 | lapatinib 0 | pictilisib 0.05
active: alvocidib 0.329 | [5] 0.258

PDS5A (UniProt Q29RF7)
inactive: saracatinib -0.094 | alvocidib -0.122 | Tubastatin A -0.235 | [1] 0.051 | defactinib -0.045 | rucaparib -0.025 | [2] 0.053 | encorafenib 0.028 | [3] 0.006 | [4] 0.076 | filanesib -0.316 | zotarolimus -0.137 | idasanutlin -0.012 | alisertib 0.067 | [5] 0.043 | gefitinib -0.125 | [6] -0.19 | lapatinib -0.072 | pictilisib -0.014
active: sotrastaurin -0.62

PDE4DIP isoform 4 (UniProt Q5VU43)
Chain of UniProt Q5VU43 (Q5VU43 whole entry, looked up): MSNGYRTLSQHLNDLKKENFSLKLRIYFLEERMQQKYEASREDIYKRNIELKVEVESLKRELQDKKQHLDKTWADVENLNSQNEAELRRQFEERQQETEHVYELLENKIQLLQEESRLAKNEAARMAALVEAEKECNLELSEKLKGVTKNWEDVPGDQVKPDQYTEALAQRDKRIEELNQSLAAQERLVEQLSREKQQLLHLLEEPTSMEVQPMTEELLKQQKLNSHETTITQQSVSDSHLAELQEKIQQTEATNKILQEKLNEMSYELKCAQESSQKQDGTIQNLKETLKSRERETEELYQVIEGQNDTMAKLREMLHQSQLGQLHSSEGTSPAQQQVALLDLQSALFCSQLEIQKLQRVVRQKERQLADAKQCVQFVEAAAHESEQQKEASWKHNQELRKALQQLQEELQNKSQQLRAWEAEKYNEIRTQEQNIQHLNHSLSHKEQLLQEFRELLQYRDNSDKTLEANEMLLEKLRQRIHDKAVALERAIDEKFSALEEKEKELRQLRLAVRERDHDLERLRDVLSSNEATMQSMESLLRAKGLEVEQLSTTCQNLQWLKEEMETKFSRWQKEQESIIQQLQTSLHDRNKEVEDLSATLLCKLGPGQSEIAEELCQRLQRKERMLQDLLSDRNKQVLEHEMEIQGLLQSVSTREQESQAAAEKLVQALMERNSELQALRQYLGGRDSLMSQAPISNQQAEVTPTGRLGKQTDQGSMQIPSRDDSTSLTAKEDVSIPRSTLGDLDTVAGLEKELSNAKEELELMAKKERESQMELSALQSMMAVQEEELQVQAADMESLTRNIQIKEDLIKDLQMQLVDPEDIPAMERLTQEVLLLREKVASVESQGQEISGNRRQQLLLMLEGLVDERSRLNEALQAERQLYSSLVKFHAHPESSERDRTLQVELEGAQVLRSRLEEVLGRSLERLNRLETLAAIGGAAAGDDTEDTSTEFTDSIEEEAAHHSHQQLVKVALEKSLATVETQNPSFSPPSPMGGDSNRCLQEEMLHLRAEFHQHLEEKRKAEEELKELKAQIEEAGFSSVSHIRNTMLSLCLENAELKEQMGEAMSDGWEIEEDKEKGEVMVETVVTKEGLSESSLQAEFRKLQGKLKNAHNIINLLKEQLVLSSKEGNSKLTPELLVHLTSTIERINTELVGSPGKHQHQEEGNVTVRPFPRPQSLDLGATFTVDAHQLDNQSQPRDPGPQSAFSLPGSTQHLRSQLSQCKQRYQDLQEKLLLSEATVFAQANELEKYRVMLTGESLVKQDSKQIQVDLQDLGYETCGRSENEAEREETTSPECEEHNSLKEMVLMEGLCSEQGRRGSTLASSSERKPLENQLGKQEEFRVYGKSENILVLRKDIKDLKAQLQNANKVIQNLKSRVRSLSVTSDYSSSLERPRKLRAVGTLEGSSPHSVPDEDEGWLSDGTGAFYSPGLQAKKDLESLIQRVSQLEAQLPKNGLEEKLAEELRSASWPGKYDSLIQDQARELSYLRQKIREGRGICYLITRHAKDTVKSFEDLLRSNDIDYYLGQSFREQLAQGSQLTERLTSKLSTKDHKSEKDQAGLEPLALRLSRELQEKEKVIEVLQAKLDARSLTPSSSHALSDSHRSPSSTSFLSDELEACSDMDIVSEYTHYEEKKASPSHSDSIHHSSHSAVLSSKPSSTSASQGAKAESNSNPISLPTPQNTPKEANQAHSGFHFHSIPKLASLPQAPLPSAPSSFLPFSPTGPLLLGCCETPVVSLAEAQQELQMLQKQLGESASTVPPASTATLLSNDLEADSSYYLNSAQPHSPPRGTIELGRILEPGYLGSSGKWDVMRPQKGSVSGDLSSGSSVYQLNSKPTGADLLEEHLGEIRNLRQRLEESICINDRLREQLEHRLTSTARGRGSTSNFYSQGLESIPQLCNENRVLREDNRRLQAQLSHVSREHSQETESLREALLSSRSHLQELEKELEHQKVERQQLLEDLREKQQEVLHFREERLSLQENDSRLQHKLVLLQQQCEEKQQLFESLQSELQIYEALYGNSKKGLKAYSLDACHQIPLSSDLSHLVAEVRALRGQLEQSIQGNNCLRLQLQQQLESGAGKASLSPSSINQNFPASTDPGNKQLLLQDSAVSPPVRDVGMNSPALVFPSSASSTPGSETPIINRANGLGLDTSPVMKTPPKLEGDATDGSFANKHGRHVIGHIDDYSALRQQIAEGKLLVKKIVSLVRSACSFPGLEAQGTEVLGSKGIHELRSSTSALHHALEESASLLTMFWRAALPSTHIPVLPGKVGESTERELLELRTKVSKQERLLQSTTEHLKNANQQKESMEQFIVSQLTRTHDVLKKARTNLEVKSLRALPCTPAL
inactive: saracatinib -0.028 | sotrastaurin -0.064 | alvocidib 0.017 | Tubastatin A 0.064 | [1] -0.065 | defactinib 0.021 | rucaparib -0.057 | [2] 0.007 | encorafenib -0.015 | [3] 0.035 | [4] 0.113 | filanesib -0.057 | zotarolimus -0.046 | idasanutlin 0.055 | alisertib -0.102 | [5] 0.024 | gefitinib 0.024 | [6] -0.022 | lapatinib -0.005 | pictilisib 0.042

PNPLA2 (UniProt Q96AD5)
inactive: saracatinib 0.015 | sotrastaurin -0.028 | alvocidib -0.058 | Tubastatin A -0.034 | [1] -0.039 | defactinib 0 | rucaparib -0.06 | [2] 0.154 | encorafenib -0.012 | [3] -0.056 | [4] -0.089 | filanesib -0.134 | zotarolimus 0.002 | idasanutlin -0.082 | alisertib 0.014 | [5] -0.077 | gefitinib -0.048 | [6] 0.029 | lapatinib -0.032 | pictilisib 0.02

PTPA (UniProt Q15257)
inactive: saracatinib 0.009 | sotrastaurin 0.068 | alvocidib -0.06 | Tubastatin A -0.029 | [1] -0.036 | defactinib -0.033 | rucaparib -0.045 | [2] -0.012 | encorafenib 0.012 | [3] 0.003 | [4] -0.015 | filanesib -0.022 | zotarolimus 0.02 | idasanutlin -0.064 | alisertib -0.041 | [5] 0.034 | gefitinib 0.018 | [6] 0.036 | lapatinib 0.012 | pictilisib 0.02

PRKCB isoform 2 (UniProt P05771)
inactive: saracatinib -0.006 | alvocidib -0.014 | Tubastatin A -0.004 | [1] 0.012 | defactinib -0.03 | rucaparib 0.001 | [2] -0.03 | encorafenib 0.031 | [3] -0.001 | [4] -0.011 | filanesib -0.022 | zotarolimus 0.046 | idasanutlin -0.028 | alisertib -0.051 | [5] 0.035 | gefitinib 0.001 | [6] -0.036 | lapatinib -0.008 | pictilisib 0.035
active: sotrastaurin -0.343

PIK3C3 (UniProt Q8NEB9)
Chain of UniProt Q8NEB9 (Q8NEB9 whole entry, looked up): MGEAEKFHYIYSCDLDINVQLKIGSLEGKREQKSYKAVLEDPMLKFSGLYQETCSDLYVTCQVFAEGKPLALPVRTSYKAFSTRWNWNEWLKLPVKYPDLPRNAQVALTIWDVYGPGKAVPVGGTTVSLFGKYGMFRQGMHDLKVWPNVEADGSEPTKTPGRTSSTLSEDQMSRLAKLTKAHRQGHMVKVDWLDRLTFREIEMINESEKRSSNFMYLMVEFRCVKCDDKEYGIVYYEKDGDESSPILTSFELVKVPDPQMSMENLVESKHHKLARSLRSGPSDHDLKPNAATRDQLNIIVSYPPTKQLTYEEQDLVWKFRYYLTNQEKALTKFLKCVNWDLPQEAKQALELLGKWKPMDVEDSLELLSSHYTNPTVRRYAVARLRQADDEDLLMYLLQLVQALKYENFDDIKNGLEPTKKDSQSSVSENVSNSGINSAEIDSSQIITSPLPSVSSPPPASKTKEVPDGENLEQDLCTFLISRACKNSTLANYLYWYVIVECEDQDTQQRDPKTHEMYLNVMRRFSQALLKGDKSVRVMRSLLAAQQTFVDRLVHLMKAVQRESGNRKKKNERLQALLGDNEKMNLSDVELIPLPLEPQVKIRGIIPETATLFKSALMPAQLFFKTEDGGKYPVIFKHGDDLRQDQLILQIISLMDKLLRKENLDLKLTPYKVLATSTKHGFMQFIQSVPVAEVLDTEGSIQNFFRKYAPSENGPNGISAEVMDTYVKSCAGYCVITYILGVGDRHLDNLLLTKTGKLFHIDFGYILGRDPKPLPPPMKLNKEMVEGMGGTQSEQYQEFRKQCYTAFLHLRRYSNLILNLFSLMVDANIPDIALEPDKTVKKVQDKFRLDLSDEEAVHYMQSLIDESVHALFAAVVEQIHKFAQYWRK
inactive: saracatinib -0.007 | sotrastaurin -0.039 | alvocidib 0.044 | Tubastatin A 0.027 | [1] -0.003 | defactinib -0.012 | rucaparib 0.25 | [2] 0.002 | encorafenib 0.05 | [3] -0.018 | [4] 0.049 | filanesib 0.221 | zotarolimus 0.016 | idasanutlin -0.055 | alisertib 0.011 | [5] 0.172 | gefitinib 0.062 | [6] 0.007 | lapatinib 0.021 | pictilisib 0.094

PSMC5 (UniProt P62195)
inactive: saracatinib -0.041 | sotrastaurin -0.004 | alvocidib 0.065 | Tubastatin A -0.013 | [1] -0.028 | defactinib 0.066 | rucaparib 0.025 | [2] 0.065 | encorafenib 0.02 | [3] 0.009 | [4] -0.024 | filanesib 0.037 | zotarolimus -0.018 | idasanutlin 0 | alisertib -0.019 | [5] -0.053 | gefitinib -0.025 | [6] -0.031 | lapatinib 0.052 | pictilisib -0.05

PTGR2 (UniProt Q8N8N7)
inactive: saracatinib 0.021 | sotrastaurin 0.009 | alvocidib 0.015 | Tubastatin A 0.046 | [1] -0.052 | defactinib -0.025 | rucaparib 0.007 | [2] 0.136 | encorafenib -0.107 | [3] -0.043 | [4] -0.13 | filanesib -0.155 | zotarolimus 0.195 | idasanutlin 0.122 | alisertib -0.03 | [5] -0.04 | gefitinib 0.035 | [6] 0 | lapatinib 0.125 | pictilisib 0.313

PRKACB isoform 2 (UniProt P22694)
inactive: saracatinib -0.013 | sotrastaurin -0.119 | alvocidib -0.014 | Tubastatin A -0.035 | [1] -0.101 | defactinib 0.004 | rucaparib 0.002 | [2] 0.018 | encorafenib 0.011 | [3] 0.022 | [4] -0.045 | filanesib -0.098 | zotarolimus 0.021 | idasanutlin -0.01 | alisertib -0.037 | [5] 0.124 | gefitinib 0.015 | [6] 0.03 | lapatinib -0.018 | pictilisib -0.018

PDS5B (UniProt Q9NTI5)
Chain of UniProt Q9NTI5 (Q9NTI5 whole entry, looked up): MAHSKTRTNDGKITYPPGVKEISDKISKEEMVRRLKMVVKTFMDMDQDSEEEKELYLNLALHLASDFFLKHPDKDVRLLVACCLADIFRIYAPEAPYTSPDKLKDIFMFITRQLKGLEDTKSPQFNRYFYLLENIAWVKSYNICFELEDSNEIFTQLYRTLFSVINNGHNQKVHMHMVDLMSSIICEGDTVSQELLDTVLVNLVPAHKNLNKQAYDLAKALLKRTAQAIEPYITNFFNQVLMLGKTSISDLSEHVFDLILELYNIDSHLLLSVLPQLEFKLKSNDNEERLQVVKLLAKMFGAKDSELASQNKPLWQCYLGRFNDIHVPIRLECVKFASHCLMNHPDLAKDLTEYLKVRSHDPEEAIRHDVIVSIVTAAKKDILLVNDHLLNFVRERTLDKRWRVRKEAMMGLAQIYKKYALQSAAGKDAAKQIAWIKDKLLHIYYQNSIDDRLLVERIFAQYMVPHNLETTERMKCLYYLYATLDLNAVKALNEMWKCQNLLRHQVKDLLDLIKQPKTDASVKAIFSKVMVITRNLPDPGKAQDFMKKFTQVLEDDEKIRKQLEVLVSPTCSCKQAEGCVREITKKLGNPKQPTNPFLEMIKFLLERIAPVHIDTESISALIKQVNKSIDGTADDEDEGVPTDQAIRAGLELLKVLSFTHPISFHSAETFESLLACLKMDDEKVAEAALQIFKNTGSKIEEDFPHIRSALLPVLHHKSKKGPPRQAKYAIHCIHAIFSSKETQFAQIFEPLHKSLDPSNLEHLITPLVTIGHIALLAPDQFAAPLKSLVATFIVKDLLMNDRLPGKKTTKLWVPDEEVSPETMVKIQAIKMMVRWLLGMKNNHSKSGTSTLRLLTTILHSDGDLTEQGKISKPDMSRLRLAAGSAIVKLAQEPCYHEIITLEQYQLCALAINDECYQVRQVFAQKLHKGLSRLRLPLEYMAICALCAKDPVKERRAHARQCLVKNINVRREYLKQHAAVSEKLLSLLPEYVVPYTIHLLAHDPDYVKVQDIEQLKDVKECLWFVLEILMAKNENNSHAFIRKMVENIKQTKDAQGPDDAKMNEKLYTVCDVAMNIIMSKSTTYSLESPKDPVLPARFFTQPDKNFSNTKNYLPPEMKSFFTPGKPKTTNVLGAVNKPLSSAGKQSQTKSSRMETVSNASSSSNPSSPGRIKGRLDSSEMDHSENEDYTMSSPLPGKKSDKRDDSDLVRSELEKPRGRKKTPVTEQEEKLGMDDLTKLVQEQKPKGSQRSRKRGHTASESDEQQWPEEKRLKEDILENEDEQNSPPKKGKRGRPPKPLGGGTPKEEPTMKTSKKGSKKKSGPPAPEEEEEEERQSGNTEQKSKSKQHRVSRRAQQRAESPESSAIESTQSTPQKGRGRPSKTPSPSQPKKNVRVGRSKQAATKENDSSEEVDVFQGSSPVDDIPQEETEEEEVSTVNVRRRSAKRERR
inactive: saracatinib -0.134 | sotrastaurin 0.039 | alvocidib -0.097 | Tubastatin A 0.14 | [1] -0.169 | defactinib -0.101 | rucaparib -0.088 | [2] 0.014 | encorafenib 0 | [3] 0.032 | [4] 0.065 | filanesib 0.104 | zotarolimus 0.037 | idasanutlin -0.07 | alisertib -0.05 | [5] -0.188 | gefitinib 0.123 | [6] 0.078 | lapatinib -0.206 | pictilisib 0.066

PRKAR1B (UniProt P31321)
Chain of UniProt P31321 (P31321 whole entry, looked up): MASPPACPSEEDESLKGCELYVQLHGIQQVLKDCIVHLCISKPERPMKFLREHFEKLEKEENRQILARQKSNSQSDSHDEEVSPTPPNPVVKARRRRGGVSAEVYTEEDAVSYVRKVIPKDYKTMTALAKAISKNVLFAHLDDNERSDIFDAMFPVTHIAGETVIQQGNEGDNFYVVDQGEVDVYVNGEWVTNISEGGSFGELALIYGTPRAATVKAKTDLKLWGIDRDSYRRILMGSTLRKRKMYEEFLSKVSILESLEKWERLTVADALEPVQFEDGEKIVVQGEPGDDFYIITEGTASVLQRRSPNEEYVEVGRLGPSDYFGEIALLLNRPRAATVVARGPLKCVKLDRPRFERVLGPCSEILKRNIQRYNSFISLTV
inactive: saracatinib -0.137 | sotrastaurin -0.02 | alvocidib 0.128 | Tubastatin A 0.035 | [1] 0.247 | defactinib 0.117 | rucaparib 0.029 | [2] 0.047 | encorafenib 0.056 | [3] -0.067 | [4] 0.1 | filanesib 0.034 | zotarolimus 0.011 | idasanutlin -0.099 | alisertib 0.02 | [5] 0.027 | gefitinib 0.051 | [6] -0.162 | lapatinib 0.004 | pictilisib 0.199

PTPN23 (UniProt Q9H3S7)
inactive: saracatinib -0.007 | sotrastaurin -0.13 | alvocidib -0.061 | Tubastatin A 0.112 | [1] 0.055 | defactinib -0.169 | rucaparib 0.074 | [2] -0.055 | encorafenib 0.043 | [3] -0.023 | [4] 0.12 | filanesib 0.038 | zotarolimus 0.059 | idasanutlin -0.038 | alisertib 0.002 | [5] 0.044 | gefitinib 0.041 | [6] -0.008 | lapatinib -0.012 | pictilisib 0.037

PPP2R5A (UniProt Q15172)
inactive: saracatinib -0.03 | sotrastaurin -0.043 | alvocidib -0.089 | Tubastatin A 0.042 | [1] 0.01 | defactinib -0.037 | rucaparib 0.053 | [2] 0.032 | encorafenib 0.063 | [3] -0.03 | [4] 0.034 | filanesib -0.135 | zotarolimus 0.002 | idasanutlin -0.206 | alisertib -0.064 | [5] 0.032 | gefitinib -0.043 | [6] 0.005 | lapatinib 0.047 | pictilisib -0.096

PSMD11 (UniProt O00231)
inactive: saracatinib -0.065 | sotrastaurin -0.051 | alvocidib 0.051 | Tubastatin A 0.077 | [1] 0.013 | defactinib 0.059 | rucaparib 0.039 | [2] 0.041 | encorafenib 0.042 | [3] -0.05 | [4] 0.018 | filanesib -0.011 | zotarolimus 0.028 | idasanutlin 0.004 | alisertib -0.058 | [5] -0.052 | gefitinib -0.043 | [6] -0.071 | lapatinib 0.086 | pictilisib 0.003

PRKCG (UniProt P05129)
inactive: saracatinib 0.011 | sotrastaurin -0.373 | alvocidib -0.076 | Tubastatin A -0.025 | [1] 0.088 | defactinib -0.015 | rucaparib -0.021 | [2] -0.164 | encorafenib 0.19 | [3] -0.02 | [4] -0.071 | filanesib 0.019 | zotarolimus 0.118 | idasanutlin -0.011 | alisertib -0.01 | [5] 0.098 | gefitinib -0.025 | [6] -0.17 | lapatinib 0.055 | pictilisib 0.113
